# Test results taken from PubChem BioAssay (NCI).
# About 83,000 compounds went through this panel and 20% of them were active in at least one assay; those are over-represented in the sample as a whole.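 96-well plates, one dose, 48 hours. Percent growth reported; active if below 10.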 Calls of active or inactive are those of the source.
# Test system: OVCAR-4 ovarian
# Assay: NCI-60 one-dose screen, 48 h (100 = growth as untreated, 0 = no growth, -100 = all killed)
# Conditions: 10 µM unless noted
row,Structure (SMILES),growth
1,COc1cc(O)c2c(=O)c3c(CC=C(C)C)cc(OC)c(O)c3oc2c1,52.5% (inactive)
2,Cc1nc2sc(C(=O)Nc3cccc4ccccc34)c(N)c2cc1C(=O)c1ccccc1,51.8% (inactive)
3,Cc1cc(C(=O)CCCC(=O)c2cc(C)c(O)c(C)c2)cc(C)c1O,93.1% (inactive)
4,FC(F)(F)c1[nH]ncc1-c1nc2ccc3[nH]ncc3c2c2c1CCCC2,45.8% (inactive)
5,Nc1ncnc2c1N=C(c1ccc(F)cc1)CC(c1cccc(Nc3ccnc4cc(Cl)ccc34)c1)N2 (stereo not drawn),76.3% (inactive)
6,COC(=O)c1c2c(c(C)[n+]([O-])c1C)C(=O)C(NCc1ccccc1)=CC2=O,-78.7% (active)
7,COc1cc(C=Nc2oc(-c3ccccc3)c(-c3ccccc3)c2C#N)cc(CN2CCCC2)c1O,95.5% (inactive)
8,NCCCNc1nc2ccccc2c2c(=O)c3cc(Cl)ccc3sc12,33.4% (inactive)
9,O=C(/C=C/c1cccc(Oc2ccccc2)c1)c1ccc(Nc2nc(Nc3ccc(F)cc3)nc(Nc3ccc(Cl)cc3)n2)cc1,97.9% (inactive)
10,CCCCO[C@@H]1C=C2[C@H]3CC(C)(C)C(=O)C[C@]3(C(=O)O[C@@H]3O[C@H](CO[C@@H]4O[C@H](CO)[C@@H](OC5OC(C)C(O)C(O)C5O)[C@H](O)[C@H]4O)[C@@H](O)[C@H](O)[C@H]3O)CC[C@@]2(C)[C@]2(C)CC[C@H]3C(C)(C)C(=O)CC[C@]3(C)[C@@H]12 (stereo partly drawn),75% (inactive)
11,COc1ccc2cc(-c3nc4ccc(C)cn4c3NCc3ccco3)c(=O)[nH]c2c1,69.3% (inactive)
12,c1csc(-c2cn3nc(-c4c[nH]c5ccccc45)sc3n2)c1,45% (inactive)
13,O=C1C=CC2(O)OC/C(=C\c3ccccc3)C(O)=C2C1=O (stereo not drawn),30.4% (inactive)
14,C=C1CC[C@@H]2C(C)(C)[C@H](O)CC[C@@]2(C)[C@@H]1COc1ccc2ccc(=O)oc2c1,50.8% (inactive)
15,COC(=O)c1c(C)nc(C)c2c1C(=O)C=C(NCc1ccccc1)C2=O,64.6% (inactive)
16,COC(=O)c1ccc2cc(OC)c(OC)cc2c1,113% (inactive)
17,O=C(c1cccc(N2CCOCC2)n1)c1c[nH]c2ccccc12,82.3% (inactive)

row,Structure (SMILES),growth
1,C=C[C@@]1(C)CC(=O)[C@@H](C(C)(C)c2cn(C)c3ccc(Br)cc23)C[C@@H]1O[Si](C)(C)C(C)(C)C,94.2% (inactive)
2,COCCOC(C)C(/C=N/NC(N)=S)=N/NC(N)=S (stereo not drawn),9.81% (active)
3,Cc1cc(N2CCN(CC(=O)Nc3ccc4c(ccn4Cc4ccccc4)c3)CC2)nc(N2CCOCC2)n1,84.4% (inactive)
4,COc1ccc(C2CC(c3ccccc3)=NN2C(=O)c2cc(OC)c(OC)c(OC)c2)cc1O (stereo not drawn),42% (inactive)
5,Cc1ccc(O)c(NC(=O)c2cccc(Nc3ccnc(C(F)(F)F)c3)c2)c1,45.3% (inactive)
6,Cc1ncc(C(=O)Nc2ccc(CN3CCN(C)CC3)c(C(F)(F)F)c2)cc1C#Cc1cnc(N)c2ccc(C#N)cc12,-7.66% (active)
7,Cc1nn(C)c2ncnc(N/N=C/c3cccc(O)c3O)c12,22% (inactive)
8,O=C(O)CC(C(=O)O)/C(=C\c1ccccc1)c1ccccc1 (stereo not drawn),107% (inactive)
9,Fc1ccc2[nH]cc(-c3nc(-c4c[nH]c5c(Cl)nccc45)cs3)c2c1,65.3% (inactive)
10,CCCN(CCSSCCNc1nc(N(C)O)nc(N(C)O)n1)c1nc(N(C)O)nc(N(C)O)n1,55% (inactive)
11,CCOC(=O)c1cn2ncnc(Oc3ccc(NC(=O)NC4CC4)c(Cl)c3)c2c1C,53.2% (inactive)
12,COC1C(O)CC(OC2CC(OC3CC(O[C@@H]4C(=O)c5c(cc6cc(OC7CC(OC8CC(O)C(O)C(C)O8)C(O)C(C)O7)c(C)c(O)c6c5O)CC4[C@H](OC)[C@@H](O)C(C)=O)OC(C)C3O)OC(C)C2O)OC1C (stereo partly drawn),16.9% (inactive)
13,COC12C=C/C(=C(/C(=O)OCc3csc(SC)n3)C(=O)CCCCCCCCC3(OC)C=C/C(=C(/C(=O)OCc4cnc(SC)s4)C(=O)CCCCCCCC1)O3)O2 (stereo not drawn),38.8% (inactive)
14,COc1ccc(/C=C2\CN(C(=O)C(Cl)Cl)C/C(=C\c3ccc(OC)c(OC)c3)C2=O)cc1OC,19.8% (inactive)
15,Cc1c2cnccc2c(C)c2c1c1cc(CO)ccc1n2C,-56.2% (active)
16,COc1ccc(C=Nc2c(C(=O)Nc3cccc(Cl)c3C)sc3nc(C)c(C(=O)/C=C/c4ccc(OC)cc4)cc23)cc1,58.2% (inactive)
